# Screening results: PubChem BioAssay, National Center for Advancing Translational Sciences (NCATS)
# TDP1 block: TDP1 (human) enzyme inhibition | 350,000 compounds, 0.28% hits | Q9NUW8 | Potency, µM (top dose mostly 130 µM), for inactives: at the highest dose activity change, negative = inhibition, hits mostly inhibitors | recombinant TDP1, AlphaScreen DNA substrate cleavage; note: potency is the fitted concentration of half-maximal effect; % is set by controls: 0 for no effect and ±100 for the full control effect; nearly all actives have a fitted effect of over 40% in size
# Target sequence (Q9NUW8 whole entry, looked up): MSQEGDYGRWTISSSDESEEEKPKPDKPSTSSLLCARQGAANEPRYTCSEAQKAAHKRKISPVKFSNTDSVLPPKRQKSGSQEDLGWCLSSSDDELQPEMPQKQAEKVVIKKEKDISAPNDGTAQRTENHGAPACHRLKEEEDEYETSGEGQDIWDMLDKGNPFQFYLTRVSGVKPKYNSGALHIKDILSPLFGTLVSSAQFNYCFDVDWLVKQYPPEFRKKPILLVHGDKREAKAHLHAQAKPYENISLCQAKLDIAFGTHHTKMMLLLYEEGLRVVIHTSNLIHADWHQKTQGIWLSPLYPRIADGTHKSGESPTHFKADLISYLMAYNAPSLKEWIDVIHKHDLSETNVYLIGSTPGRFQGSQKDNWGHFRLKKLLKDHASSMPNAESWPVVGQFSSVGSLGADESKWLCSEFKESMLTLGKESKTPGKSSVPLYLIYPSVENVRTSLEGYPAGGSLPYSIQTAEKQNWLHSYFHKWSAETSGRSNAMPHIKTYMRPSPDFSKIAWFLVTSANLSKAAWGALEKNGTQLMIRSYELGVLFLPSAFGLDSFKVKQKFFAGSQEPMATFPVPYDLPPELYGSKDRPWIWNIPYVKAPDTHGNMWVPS
#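 Steps: enzyme plus compound, 15 min RT; add biotin/phosphotyrosine-FITC oligonucleotide (15 nM final), react 5 min; add donor/acceptor beads (10 ug/ml final), 10 min; read AlphaScreen. Tdp1 at 1 nM final.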
# IL1B secr inh: inhibitors of inflammasome signaling (IL-1 beta secretion). THP-1 LPS/ATP IL-1B secretion, AlphaLISA, 16 h; active compounds read low. activity change, % at 57.5 µM. 360,000 compounds, 4.7% hits. AID 743279; in the data active = activity change below about -50%; inconclusive = mostly about -30% to -49%; note: % is set by controls: 0 for no effect and ±100 for the full control effect
#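 THP-1 cells pretreated 1 hr with compounds (up to 57.5 uM final), then stimulated with LPS (250 ng/mL final) plus ATP (1.25 mM final); secreted IL-1B measured by AlphaLISA after 16 hr, decreased signal indicating inhibition.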
# TDP1 cell noCPT: qHTS for Inhibitors of human tyrosyl-DNA phosphodiesterase 1 (TDP1): qHTS in cells in absence of CPT; DT40 Tdp1-/- hTDP1 cells, no CPT, ATP luminescence, 48 h; Potency, µM (highest dose often 46.2 µM), for inactives: top-dose activity change, negative = growth inhibition, most hits filed as inhibitors; 420,000 compounds, 15% hits; AID 686978, 2013; note: potency is the fitted concentration of half-maximal effect; % is set by controls: 0 for no effect and ±100 for the full control effect; nearly all actives have a fitted effect of over 55% in size
#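 Growth of hTDP1-complemented DT40 Tdp1-knockout cells is measured by ATP luminescence after at least 48 hr compound exposure at 37 °C, with DMSO substituting for the 20 nM CPT used in the parallel screen.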
# TDP1 cell CPT: growth inhibition of DT40 Tdp1-/-;hTDP1 cells with camptothecin (screen for TDP1 inhibitors). chicken DT40 Tdp1-/-;hTDP1 cells + 20 nM CPT, ATP luminescence, 48 h. Potency, µM (doses to about 46.2 µM), for the others: at the top dose activity change, negative = growth inhibition, actives largely listed as inhibitors. 420,000 compounds, 12% hits. AID 686979; note: potency is the fitted concentration of half-maximal effect; % is set by controls: 0 for no effect and ±100 for the full control effect; nearly all actives have a fitted effect of over 55% in size
#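 Chicken DT40 Tdp1-/- cells stably complemented with human TDP1 were seeded at 400 cells/well in medium containing 20 nM camptothecin, exposed to pin-transferred compounds, and grown at 37 °C for at least 48 hr. Viability was read as ATP luminescence.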
# HepG2 tox: HepG2 cytotoxicity, counter-screen for TGF-b inhibitors; HepG2 CAGA-GFP viability, ATP luminescence, 18 h; Potency, µM (highest dose often 46.1 µM), without a hit: at the top dose activity change, negative = cytotoxicity, most hits filed as cytotoxic; 410,000 compounds, 0.76% hits; note: potency is the fitted concentration of half-maximal effect
#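 HepG2 CAGA-GFP cells (1000/well, DMEM with 1% FBS) received compound, then TGF-beta at 500 pg/mL final, and were incubated 18 hours at 37 degrees C. Viability was read by CellTiter-Glo luminescence. Media-only wells were set as complete cell-killing and DMSO as no toxicity.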
# TGFb SMAD3 inh: TGF-b pathway inhibition; HepG2 CAGA-GFP TGF-b/SMAD3 reporter, GFP fluorescence, 18 h; TGF-beta stimulated, 500 pg/mL final; Potency, µM (series often up to 46.1 µM), without a hit: top-dose activity, negative = inhibition, most hits filed as inhibitors; 410,000 compounds, 1.2% hits; note: potency is the fitted concentration of half-maximal effect; % is set by controls: 0 for no effect and ±100 for the full control effect; nearly all actives have a fitted effect of over 65% in size
#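 HEPG2 CAGA-GFP cells (1000/well, DMEM with 1% FBS) were pre-incubated 2 h at 37 degrees C, given compound by pin tool, then stimulated with TGF-beta at 500 pg/mL final for 18 h before per-cell GFP fluorescence imaging.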
# Numbers without * were called inactive; ? = inconclusive; . = not tested or not shown; [ ] = dose if it differs, or a comment. A selection: hits, their analogues and other compounds. The true share with any hit is near 19%. Unless noted, calls come from the whole dose curve; as a rule, active = well fitted curve in the direction sought with a large enough effect; inconclusive = small, poorly fitted or top-dose-only effect, or another doubt; inactive = no such curve, though single readings can be large; an effect the other way counts as inactive or inconclusive.
SMILES,TDP1 block,IL1B secr inh,TDP1 cell noCPT,TDP1 cell CPT,HepG2 tox,TGFb SMAD3 inh
Cc1ccccc1Cn1c(=O)n(CC2CCC(C(=O)N3CCC(C)CC3)CC2)c(=O)c2sccc21 (centres undefined),5.8%,.,16.4µM*,23.1µM*,-4.9%,?
COc1ccc([C@H]2CC(=O)C=C(c3cc(Br)ccc3OC)C2)cc1,0.8%,5.5,16.4µM*,18.4µM*,-10.9%,?
O=C(NCc1ccco1)C1CC(c2cc(C(F)(F)F)cc(C(F)(F)F)c2)=NO1 (centres undefined),2.4%,70.2,2.31µM*,2.59µM*,1.4%,-28.4%
O=C(COC(=O)COc1ccc(Br)cc1)Nc1ccc2c(c1)OCCO2,0.8%,-3.1,5.3%,-2.9%,3.2%,0.8%
C=CCc1cccc(CNc2nc3ccccc3n2C(C)C)c1O,-2.1%,0.0,?,?,-43.7%,12.6µM*
Cc1cccc(-n2c(SCC(N)=O)nc3c(c2=O)C2(CCCC2)Cc2ccccc2-3)c1,2.3%,-19.3,0.3%,0.2%,13.8%,?
CCOc1ccc(C2c3c(oc4ccccc4c3=O)C(=O)N2Cc2ccc3c(c2)OCO3)cc1 (centres undefined),-1.1%,.,-9.5%,7.6%,-7.7%,-11.7%
COc1cccc(NC(=O)C2CC(=O)N=C(N)S2)c1 (centres undefined),11.4%,9.0,-0.9%,-29.7%,23.1%,0.0%
CC(C)(C)OC(=O)N1CCC(c2c(C(=O)N3CCN(c4ccccc4)CC3)cnn2-c2ccccc2)CC1,-1.1%,.,16.4µM*,?,-6.5%,-11.7%
CCOC(=O)Nc1sc(C)nc1-c1ccccc1,0.0%,-6.2,-4.1%,10.1%,4.6%,4.8%
CCc1ccccc1NC(=O)C1C2C=CC(O2)C1C(=O)O (centres undefined),.,12.3,11.2%,7.8%,5.8%,-3.7%
COc1ccc(C(CCN2CCOCC2)c2c(OC)cc(OC)c3c(C)cc(=O)oc23)cc1 (centres undefined),-1.2%,6.4,18.4µM*,23.1µM*,-25.6%,-0.3%
Cc1nc2cc(C(=O)NCCC3=CCCCC3)ccc2n1-c1ccc(Br)cc1,0.9%,.,?,?,-28.5%,?
COC(=O)C/C=C/C(C)C(OCc1cccc(Br)c1)C(C)C(OC)C1CCCCC1 (centres undefined),10.1%[21 µM],.,.,.,.,.
COc1ccc(C(c2c(NC(=O)c3ccco3)sc(C)c2C)N2CCOCC2)cc1 (centres undefined),4.5%,?,?,?,-1.4%,0.3%
CN(C(=O)c1cccc(NC(=O)Cc2ccc(NC(=O)C3CCN(C(=O)C4CCCC4)CC3)cc2)c1)C1CC1,.,-16.2,?,?,6.3%,-9.9%
CCOC(=O)C1(CCOC)CCN(Cc2ccncc2)CC1,.,22.4,-4.2%,15.0%,-14.6%,0.9%
COC(=O)C(C(=O)OC)C(C[N+](=O)[O-])c1ccc(OC)c(OC)c1 (centres undefined),0.0%,52.9,?,-23.9%,-13.9%,0.7%
CCSc1nc2c(c(=O)[nH]c(=O)n2C)n1CC(O)COc1ccc(Cl)cc1 (centres undefined),0.4%[12.3 µM],.,9.2µM*,?,0.4%,?
O=C(/C=C\c1ccccc1)Nc1ccc(NC(=O)c2ccco2)cc1,0.6%,48.7,23.1µM*,11.6µM*,14.0%,15.5%
COc1ccc(C(=O)CC2(O)C(=O)N(CCc3ccccc3)c3ccc(Br)cc32)cc1OC (centres undefined),.,.,?,16.4µM*,-13.9%,?
Cc1ccc(C)c(C(=O)OCC(=O)NC(=O)NCc2ccccc2)c1,.,-14.3,?,-15.9%,2.0%,1.0%
CC(C)OC(=O)c1cccc(C(=O)Nc2cccc(NC(=O)c3cccc(C(=O)OC(C)C)n3)n2)n1,2.5%,57.4,2.06µM*,?,-2.5%,-1.5%
Cc1cccc(-c2nn3c(=O)cc(CN4CCN(S(=O)(=O)c5ccc(Cl)cc5)CC4)nc3s2)c1,2.7%,.,16.4µM*,3.1%,-20.9%,-18.4%
Cc1ccc(N(CC(=O)N2CCN(c3cc(C)ccc3C)CC2)S(=O)(=O)c2c(C)nn(C)c2C)cc1,4.7%,.,16.4µM*,20.6µM*,-77.0%,?
Cc1onc(-c2ccccc2)c1NC(=O)Nc1c(-c2ccccc2)noc1C,5.9%,28.3,-23.6%,4.3%,2.2%,20.8%
COc1cccc(CNC(=O)c2cc3oc4ccccc4c3n2C)c1OC,5.1%,-7.5,-24.6%,-13.8%,-27.8%,15.1%
N#CC1=C(N)Oc2cc(N)ccc2C1C1CCCCC1 (centres undefined),8.7%,?,20.6µM*,?,-8.5%,-13.3%
